The values below come from ChEMBL document CHEMBL1961873, “Compounds: GSK PKIS; Assays: Nanosyn kinase panel” (2012).

Each structure is given as a SMILES string.

In the first assay the test system is Tyrosine-protein kinase ABL1 (Homo sapiens), P00519 [M351T]. The following applies: at 0.1 µM.
Consider `O=C(Nc1ccc(Oc2ccc3[nH]c(NC(=O)c4ccccc4)nc3c2)cc1)Nc1cc(C(F)(F)F)ccc1F`, for which the inhibition (usually the relative decrease from the control value, in per cent) was found to be 44.6%.

Turning to `CCS(=O)(=O)c1ccc(OC)c(Nc2ncc(-c3cccc(-c4ccccc4F)c3)o2)c1`, the inhibition was determined as 44.6%.

For the compound `C[C@@H](Oc1cc(-n2cnc3ccc(OCC4CCN(C)CC4)cc32)sc1C(N)=O)c1ccccc1Cl`, the inhibition is -0.56%.

Take `Clc1ccc(CNc2nccc(-c3cnn4ncccc34)n2)cc1`: the inhibition amounted to 4.62%.

With `COc1ccc(C2=C(N3CCc4ccccc43)C(=O)NC2=O)cc1`, the inhibition is -0.47%.

In the case of `CCN(CC)Cc1ccc(Nc2nccc(-c3cnn4ncccc34)n2)cc1`, the inhibition was determined as 4.62%.

On to `COc1cc2ncn(-c3cc(OCc4ccccc4C(F)(F)F)c(C(C)=O)s3)c2cc1OC`, for which the inhibition is 1.37%.

`Fc1ccc(-c2nc3n(c2-c2ccncc2)CCS3)cc1`: the inhibition was determined as 1.2%.

On to `COc1cccc(/C=N/Nc2ncnc3c2cnn3-c2cccc(OC)c2)c1`, for which the inhibition is 7.51%.

In the case of `CS(=O)(=O)CCNCc1ccc(-c2ccc3ncnc(Nc4ccc(OCc5ccccc5)c(Br)c4)c3c2)o1`, the inhibition was found to be 0.99%.

As for `COc1cc(N2CCN(C(C)C)CC2)ccc1Nc1nc(Nc2ccc(F)cc2C(=O)NC[C@@H](O)CO)c2cc[nH]c2n1`, the inhibition was 3.03%.

Regarding `CN(C)c1ccc2c(c1)/C(=C/Nc1ccc(S(N)(=O)=O)cc1)C(=O)N2`, the inhibition came out at 3.86%.

On to `CN(C)CCCNc1nccc(-c2c(-c3ccc(F)cc3)nn3cc(C(F)(F)F)ccc23)n1`, for which the inhibition was 4.09%.

As to `Nc1nccc(-c2c(-c3ccc(F)cc3)ncn2C2CCC(O)CC2)n1` (stereo not drawn), the inhibition worked out at 7.44%.

In the case of `COc1cc2ncn(-c3cc(OCCc4ccccc4)c(C(N)=O)s3)c2cc1OC`, the inhibition is -0.05%.

For `CNC(=O)c1cncc(/C=C/c2c(C)cccc2C)c1`, the inhibition came to 16.9%.

Turning to `NCc1ccc(-n2c(-c3nonc3N)nc3cnccc32)cc1`, the inhibition is 3.87%.

For the compound `Fc1ccc(-c2ncn(C3CCNCC3)c2-c2ccnc(Oc3ccc4c(c3)OCO4)n2)cc1`, the inhibition came out at 1.29%.

Regarding `C#Cc1cccc(Nc2ncnc3ccc(OCCCCNCCS(C)(=O)=O)cc23)c1`, the inhibition was 4.14%.

Turning to `NS(=O)(=O)c1ccc(N/N=C2\C(=O)Nc3ccc(-c4cnco4)cc32)cc1`, the inhibition was 0.98%.

`O=C(NCC1CC1)c1ccc(-c2cccc(C(=O)NC3CC3)c2)cc1`: the inhibition worked out at 2.14%.

Consider `CCS(=O)(=O)c1ccc(OC)c(Nc2ncc(-c3ccccc3Cl)o2)c1`, for which the inhibition came out at 5.47%.

Regarding `COc1ccc(-c2ccc3c(NC(=O)C4CC4)n[nH]c3n2)cc1`, the inhibition came out at 1.26%.

`NC(=O)c1cc(-c2ccncc2)cc(-c2ccccc2)c1N`: the inhibition is 5.03%.

As for `Fc1ccc(-c2c(-c3ccncc3)nc3n2CCS3)cc1`, the inhibition is -0.24%.

With `COc1ccc2cc(-c3c(-c4ccncc4)nc(-c4ccc(S(C)(=O)=O)cc4C)n3C)ccc2c1`, the inhibition turned out to be 2.32%.

On to `Fc1ccc(-c2ncn(C3CCNCC3)c2-c2ccnc(Oc3ccc(Oc4ccccc4)cc3)n2)cc1`, for which the inhibition is -0.2%.

On to `COc1cc(Nc2ncc3c(C)nc(-c4cccc(C(F)(F)F)c4)n3n2)cc(OC)c1OC`, for which the inhibition is 1.36%.

Regarding `CN(c1ccc(NC(=O)Nc2c(Cl)cccc2Cl)cc1)c1ccnc(Nc2cccc(CS(C)(=O)=O)c2)n1`, the inhibition worked out at 46.9%.

Turning to `COc1cc2ncn(-c3cc(OCc4cccs4)c(C(N)=O)s3)c2cc1OC`, the inhibition came to 7.47%.

On to `NC(=O)Cc1ccccc1Oc1nccc(-c2c(-c3ccc(F)cc3)ncn2C2CCNCC2)n1`, for which the inhibition was -1.54%.

Consider `C/C(Nc1ccc(S(N)(=O)=O)cc1)=C1/C(=O)Nc2ccccc21`, for which the inhibition was determined as 3.92%.

For the compound `Fc1ccc(-c2ncn(CCCN3CCOCC3)c2-c2ccncc2)cc1`, the inhibition was -2.27%.

With `FC(F)(F)c1cccc(Nc2nccc(-c3cnn4nc(-c5ccccc5)ccc34)n2)c1`, the inhibition is -1.63%.

A further assay shares this test system. The following applies: at 1 µM.
Take `O=C(Nc1ccc(Oc2ccc3[nH]c(NC(=O)c4ccccc4)nc3c2)cc1)Nc1cc(C(F)(F)F)ccc1F`: the inhibition was 79.8%.

`CCS(=O)(=O)c1ccc(OC)c(Nc2ncc(-c3cccc(-c4ccccc4F)c3)o2)c1`: the inhibition turned out to be 86.9%.

For `C[C@@H](Oc1cc(-n2cnc3ccc(OCC4CCN(C)CC4)cc32)sc1C(N)=O)c1ccccc1Cl`, the inhibition worked out at 5.2%.

`Clc1ccc(CNc2nccc(-c3cnn4ncccc34)n2)cc1`: the inhibition was 3.11%.

On to `COc1ccc(C2=C(N3CCc4ccccc43)C(=O)NC2=O)cc1`, for which the inhibition was 7.03%.

For the compound `CCN(CC)Cc1ccc(Nc2nccc(-c3cnn4ncccc34)n2)cc1`, the inhibition came out at 37.4%.

Take `COc1cc2ncn(-c3cc(OCc4ccccc4C(F)(F)F)c(C(C)=O)s3)c2cc1OC`: the inhibition worked out at 6.24%.

For `Fc1ccc(-c2nc3n(c2-c2ccncc2)CCS3)cc1`, the inhibition stood at 4.76%.

As for `COc1cccc(/C=N/Nc2ncnc3c2cnn3-c2cccc(OC)c2)c1`, the inhibition came to 42%.

Turning to `CS(=O)(=O)CCNCc1ccc(-c2ccc3ncnc(Nc4ccc(OCc5ccccc5)c(Br)c4)c3c2)o1`, the inhibition stood at 2.04%.

In the case of `COc1cc(N2CCN(C(C)C)CC2)ccc1Nc1nc(Nc2ccc(F)cc2C(=O)NC[C@@H](O)CO)c2cc[nH]c2n1`, the inhibition is 5.84%.

Take `CN(C)c1ccc2c(c1)/C(=C/Nc1ccc(S(N)(=O)=O)cc1)C(=O)N2`: the inhibition amounted to 15.8%.

For `CN(C)CCCNc1nccc(-c2c(-c3ccc(F)cc3)nn3cc(C(F)(F)F)ccc23)n1`, the inhibition was found to be 3.29%.

Turning to `Nc1nccc(-c2c(-c3ccc(F)cc3)ncn2C2CCC(O)CC2)n1` (stereo not drawn), the inhibition is 36.6%.

Regarding `COc1cc2ncn(-c3cc(OCCc4ccccc4)c(C(N)=O)s3)c2cc1OC`, the inhibition came out at 11.6%.

Regarding `CNC(=O)c1cncc(/C=C/c2c(C)cccc2C)c1`, the inhibition is 63.8%.

Consider `NCc1ccc(-n2c(-c3nonc3N)nc3cnccc32)cc1`, for which the inhibition was found to be 0.32%.

As for `Fc1ccc(-c2ncn(C3CCNCC3)c2-c2ccnc(Oc3ccc4c(c3)OCO4)n2)cc1`, the inhibition was determined as 3.88%.

As to `C#Cc1cccc(Nc2ncnc3ccc(OCCCCNCCS(C)(=O)=O)cc23)c1`, the inhibition was 19.2%.

As for `NS(=O)(=O)c1ccc(N/N=C2\C(=O)Nc3ccc(-c4cnco4)cc32)cc1`, the inhibition turned out to be 17.7%.

Consider `O=C(NCC1CC1)c1ccc(-c2cccc(C(=O)NC3CC3)c2)cc1`, for which the inhibition turned out to be 4.08%.

Regarding `CCS(=O)(=O)c1ccc(OC)c(Nc2ncc(-c3ccccc3Cl)o2)c1`, the inhibition is 22%.

Turning to `COc1ccc(-c2ccc3c(NC(=O)C4CC4)n[nH]c3n2)cc1`, the inhibition was found to be 27.1%.

Take `NC(=O)c1cc(-c2ccncc2)cc(-c2ccccc2)c1N`: the inhibition is 36.6%.

As to `Fc1ccc(-c2c(-c3ccncc3)nc3n2CCS3)cc1`, the inhibition stood at 5.03%.

As for `COc1ccc2cc(-c3c(-c4ccncc4)nc(-c4ccc(S(C)(=O)=O)cc4C)n3C)ccc2c1`, the inhibition was 18%.

On to `Fc1ccc(-c2ncn(C3CCNCC3)c2-c2ccnc(Oc3ccc(Oc4ccccc4)cc3)n2)cc1`, for which the inhibition was 0.05%.

With `COc1cc(Nc2ncc3c(C)nc(-c4cccc(C(F)(F)F)c4)n3n2)cc(OC)c1OC`, the inhibition stood at 10.8%.

Consider `CN(c1ccc(NC(=O)Nc2c(Cl)cccc2Cl)cc1)c1ccnc(Nc2cccc(CS(C)(=O)=O)c2)n1`, for which the inhibition was determined as 81.9%.

As to `COc1cc2ncn(-c3cc(OCc4cccs4)c(C(N)=O)s3)c2cc1OC`, the inhibition was 50.4%.

Consider `NC(=O)Cc1ccccc1Oc1nccc(-c2c(-c3ccc(F)cc3)ncn2C2CCNCC2)n1`, for which the inhibition was -1.6%.

As for `C/C(Nc1ccc(S(N)(=O)=O)cc1)=C1/C(=O)Nc2ccccc21`, the inhibition was found to be 14.7%.

As to `Fc1ccc(-c2ncn(CCCN3CCOCC3)c2-c2ccncc2)cc1`, the inhibition was 1.4%.

Take `FC(F)(F)c1cccc(Nc2nccc(-c3cnn4nc(-c5ccccc5)ccc34)n2)c1`: the inhibition amounted to 2.9%.
